The supplement of paper PMC8540655
Values without a mark were called inactive.

System: Aedes aegypti larvae
Experiment: larval motility relative to same well at 0 h (fraction); higher = more motile (less active compound), active = 0.4 or less
Details: 10 µM
Outline: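 Larvae (Aedes aegypti, hatched in pond salt solution with yeast at 25 °C and taken 18–24 h later) were plated at about 10 per 100 µL well. Compounds at 10 µM in 1% v/v DMSO were imaged with INVAPP at 0, 2 and 24 h, alongside solvent and larvicide controls on each plate. Reported relative motility is each well's score over its own starting score, as a median of three independent larval batches.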

Compound | larval motility (2 h) | larval motility (24 h)
N[C@@H]1CN(c2c(F)cc3c(=O)c(C(=O)O)cn([C@@H]4C[C@@H]4F)c3c2Cl)CC12CC2 | 0.745 | 1.11
COc1ccc(NC(=O)c2cc3ccccn3n2)cc1 | 0.48 | 0.782
CN(Cc1ccc(C(C)(C)C)cc1)Cc1cccc2ccccc12 | 0.508 | 0.64
CCOC(=O)N[C@@H]1CC[C@@H]2[C@@H](C1)C[C@H]1C(=O)O[C@H](C)[C@H]1[C@H]2/C=C/c1ccc(-c2cccc(F)c2)cn1 | 1.18 | 0.624
Nc1nc2c(ncn2/C=C2/CC2(CO)CO)c(=O)[nH]1 | 0.842 | 0.573
CCc1oc2ccccc2c1C(=O)c1ccc(O)cc1 | 1.07 | 1.17
Nc1cccc(-c2nc(N)nc(NC3Cc4ccccc4C3)n2)c1 | 1.08 | 0.803
O=c1ccc2ncc(=O)n3c2n1CC3CN1CCC(NCc2cc3c(cn2)OCCC3)CC1 (configuration not stated) | 0.641 | 0.964
O=[N+]([O-])c1cn2c(n1)OC[C@@H](OCc1ccc(OC(F)(F)F)cc1)C2 | 1.12 | 1.3
COc1cc(NCc2ccc3nc(N)nc(N)c3c2C)cc(OC)c1OC | 0.5 | 0.356 (active)
CC(C)c1cc2c(cc1S(=O)(=O)O)[C@@]1(C)CCC[C@@](C)(C(=O)O)[C@@H]1CC2 | 0.784 | 0.697
O=c1cc(OCc2ccccc2)ccn1Cc1ccccc1 | 1.27 | 1.69
Clc1ccc(COC(Cn2ccnc2)c2ccc(Cl)cc2Cl)c(Cl)c1 (configuration not stated) | 0.499 | 0.677
Cc1ccn2c(C(=O)NCc3ccccc3)c(C)nc2c1 | 1.47 | 2.35
[N-]=[N+]=N[C@H]1C[C@H](n2ccc(=O)[nH]c2=O)O[C@@H]1CO | 1.11 | 0.881
O=[N+]([O-])/C(Br)=C/c1ccc(Br)o1 | 1.13 | 0.796

Compound | larval motility (2 h) | larval motility (24 h)
CC(C)(C)c1cc(CCC(=O)N2CCC2)cc(C(C)(C)C)c1O | 0.769 | 0.774
Cn1cncc1[C@@](N)(c1ccc(Cl)cc1)c1ccc2c(c1)c(-c1cccc(Cl)c1)cc(=O)n2C | 0.645 | 0.876
O=C1c2cccc3cccc(c23)C(=O)N1CC1CO1 (configuration not stated) | 0.906 | 0.936
CCCC1(C2CC2)c2cc(Cl)ccc2NC(=O)N1C (configuration not stated) | 0.846 | 0.863
O=c1cc(Nc2ccc3ccccc3c2)[nH]c(=O)[nH]1 | 0.528 | 0.778
NCc1ccc(S(N)(=O)=O)cc1 | 0.675 | 0.66
OCCC#Cc1nc(-c2ccc(F)cc2)c(-c2ccncc2)n1CCCc1ccccc1 | 0.457 | 0.301 (active)
O=C(Nc1nnc(-c2ccc(Cl)cc2)o1)c1nc2ccccc2s1 | 0.919 | 1.05
O=S(=O)(Nc1cccc2cccnc12)c1ccccc1 | 0.587 | 0.61
CC[C@H](NC(=O)[C@H](C)NC)C(=O)N1C[C@@H](O)C[C@H]1Cc1c(-c2[nH]c3cc(F)ccc3c2C[C@@H]2C[C@H](O)CN2C(=O)[C@H](CC)NC(=O)[C@H](C)NC)[nH]c2cc(F)ccc12 | 0.407 | 0.89
CC1(C)[C@H](C(=O)O)N2C(=O)C[C@H]2S1(=O)=O | 0.965 | 1.35
CCC[C@@H]1C[C@@H](C(=O)N[C@@H]([C@H]2O[C@H](SC)[C@H](O)[C@@H](O)[C@H]2O)[C@H](C)Cl)N(C)C1 | 0.804 | 0.885
COc1cc(NC(=O)CN2C(=O)NC(c3ccccc3)(c3ccccc3)C2=O)cc(OC)c1 | 0.866 | 1.08
NC[C@H]1OB(O)c2c(OCCCO)cccc21 | 1.28 | 1.61
O=C(NC(=O)N1CCCc2ccccc21)c1cccc(Cl)c1 | 0.838 | 1.04
